Screening data deposited in PubChem BioAssay by National Center for Advancing Translational Sciences (NCATS).
TDP1 inh: inhibitors of human tyrosyl-DNA phosphodiesterase TDP1 | Potency, µM (highest dose often 130 µM), for inactives: at the highest dose activity change, negative = inhibition, hits mostly inhibitors | actives 0.28% (n = 350,000) | Q9NUW8 | recombinant TDP1, AlphaScreen DNA substrate cleavage; further: on the % scale 0 is the no-effect control and ±100 the full control effect; nearly all actives have a fitted effect of over 40% in size
Target sequence (Q9NUW8 whole entry, looked up): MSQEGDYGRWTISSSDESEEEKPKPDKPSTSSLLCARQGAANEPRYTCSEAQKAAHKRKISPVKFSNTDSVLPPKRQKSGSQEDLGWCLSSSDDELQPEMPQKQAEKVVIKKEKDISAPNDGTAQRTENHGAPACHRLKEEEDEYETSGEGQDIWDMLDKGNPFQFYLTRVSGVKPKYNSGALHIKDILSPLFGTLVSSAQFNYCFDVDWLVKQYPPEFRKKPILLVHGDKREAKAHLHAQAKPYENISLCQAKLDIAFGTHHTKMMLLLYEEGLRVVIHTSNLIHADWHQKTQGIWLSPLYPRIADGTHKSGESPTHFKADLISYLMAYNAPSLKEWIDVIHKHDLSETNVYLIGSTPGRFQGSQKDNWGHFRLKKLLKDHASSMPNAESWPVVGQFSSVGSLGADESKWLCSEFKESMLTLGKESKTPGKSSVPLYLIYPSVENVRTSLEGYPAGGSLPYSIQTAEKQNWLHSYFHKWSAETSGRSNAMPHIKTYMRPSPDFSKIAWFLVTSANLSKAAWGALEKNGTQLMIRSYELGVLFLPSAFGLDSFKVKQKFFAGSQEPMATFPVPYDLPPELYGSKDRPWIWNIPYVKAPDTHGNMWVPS
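E. coli-derived human Tdp1, 1 nM final. Cpd preinc 15 min RT; substrate 15 nM final, 5 min RT; AS bead mix 10 ug/ml final, 10 min RT. Signal loss = tyrosine-FITC cleavage. No-enzyme wells = max signal.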
DT40 TDP1 no CPT: qHTS for Inhibitors of human tyrosyl-DNA phosphodiesterase 1 (TDP1): qHTS in cells in absence of CPT; AID 686978, 2013; actives 15% (n = 420,000); Potency, µM (titrated, usually from 46.2 µM), for inactives: at the highest dose activity change, negative = growth inhibition, usual class: inhibitors; DT40 Tdp1-/- hTDP1 cells, no CPT, ATP luminescence, 48 h; further: on the % scale 0 is the no-effect control and ±100 the full control effect; nearly all actives have a fitted effect of over 55% in size
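A cellular qHTS used chicken DT40 cells lacking endogenous Tdp1 but carrying stably transfected human TDP1. Compounds were applied without camptothecin, and cell growth kinetics were judged by ATP-dependent luminescence after ≥48 hr.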
TDP1 cell CPT: DT40-hTDP1 cell growth loss with CPT; AID 686979; Potency, µM (titrated, usually from 46.2 µM), inactives show at the top dose activity change, negative = growth inhibition, most hits filed as inhibitors; actives 12% (n = 420,000); chicken DT40 Tdp1-/-;hTDP1 cells + 20 nM CPT, ATP luminescence, 48 h; further: on the % scale 0 is the no-effect control and ±100 the full control effect; nearly all actives have a fitted effect of over 55% in size
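Cell growth measured by CellTiter-Glo luminescence after a minimum 48 h, 37 C compound exposure with 20 nM CPT in Tdp1-knockout DT40 cells stably expressing hTDP1, seeded 400/well; qHTS titration format.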
ClpP mod: qHTS Assay for Activators of ClpP; ATP-dependent Clp protease proteolytic subunit (Bacillus subtilis (strain 168)), P80244; purified B. subtilis ClpP, FRET peptide cleavage, 20 min; Potency, µM (doses to about 57.5 µM), inactives show at the highest dose activity change, negative = active; actives 1.9% (n = 340,000); active means well fitted falling curve with a large enough effect; inconclusive means small, poorly fitted or top-dose-only effect; inactive means no such curve, though single readings can be large or run the other way; further: the source files actives as falling curves though it sought activators and does not explain the sign; nearly all actives have a fitted effect of over 65% in size
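ClpP 10 microg/mL final, pH 8 Tris/KCl buffer with BSA, glycerol, Tween-20; compound pinned in; FRET-FV substrate; RT 20 min; Ex320/Em430; ΔFRET vs ADEP 5.8 microM, DMSO, no enzyme.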
* marks the source's active call; other numbers are inactive results; [ ] = remark or other dose. Sampled rows, rich in hits. Any-hit rate of the full collection: about 17%. Unless noted, the call rests on the fitted dose curve; in most records, active means well fitted curve in the direction sought with a large enough effect; inconclusive means small, poorly fitted or top-dose-only effect, or another doubt; inactive means no such curve, though single readings can be large; an effect the other way counts as inactive or inconclusive. Potency means the concentration at half of the fitted maximal effect.

`C=C(C)COc1ccc(-c2[nH]ncc2-c2ccc(OC)c(OC)c2)c(O)c1` gave TDP1 inh 5%, DT40 TDP1 no CPT 1.6µM*, TDP1 cell CPT 1.5µM* and ClpP mod -19%.
CC(C)c1ccc(S(=O)(=O)NCc2ccc3c(c2)CCN3C(=O)c2ccccc2)cc1 was read as TDP1 inh 5%, DT40 TDP1 no CPT 15µM*, TDP1 cell CPT 23µM* and ClpP mod 0%.
Fc1cccc(CCN2CCNC[C@@H]2Cc2ccccc2)c1 was read as DT40 TDP1 no CPT inconclusive, TDP1 cell CPT inconclusive and ClpP mod 1%.
O=C(NCc1ccccc1)C1=C[C@H](c2ccc(C(F)(F)F)cc2)C[C@H](OCCCCO)O1 was read as DT40 TDP1 no CPT inconclusive, TDP1 cell CPT inconclusive and ClpP mod -7%.
`COc1ccc2c(c1)OC(C)CN(CCNC(=O)c1cc3cc(F)ccc3[nH]1)C2` (configuration not stated) gave DT40 TDP1 no CPT inconclusive and TDP1 cell CPT 7%[9.04 µM].
`COc1ccccc1Nc1nc(-c2ccccc2Cl)c2cc(Br)ccc2n1` gave TDP1 inh -8%[12.3 µM], DT40 TDP1 no CPT 2.3µM*, TDP1 cell CPT 3.7µM* and ClpP mod -1%.
CC(=O)Nc1ccc(S(=O)(=O)Nc2ccc(C)c(C)c2)cc1 was read as TDP1 inh 0%.
For O=C(Nc1cccs1)Nc1c(F)c(F)c(F)c(F)c1F the results were TDP1 inh -3%, DT40 TDP1 no CPT 16µM*, TDP1 cell CPT 21µM* and ClpP mod -1%.
Screening COc1ccc(CN2CCN(c3ncnc4scc(-c5ccc(F)cc5)c34)CC2)cc1 returned DT40 TDP1 no CPT 21µM*, TDP1 cell CPT 16µM* and ClpP mod -2%.
Screening O=S(=O)(NCCc1nc2ccccc2[nH]1)c1ccccc1 returned DT40 TDP1 no CPT -29% and TDP1 cell CPT 6%.
`O=C(Cn1ncc2ccsc2c1=O)N1CCN(c2ccccc2F)CC1` gave TDP1 inh 4% and ClpP mod 0%.
`CN(CC(=O)NCc1ccc(F)cc1)S(=O)(=O)c1ccc2[nH]c3c(c2c1)CCCC3` gave TDP1 inh 7%, DT40 TDP1 no CPT 18µM*, TDP1 cell CPT 21µM* and ClpP mod inconclusive.
For CCn1cc2c(n1)-c1c(oc(C(=O)Nc3cccc(C)c3C)c1C)CC2 the results were TDP1 inh 1%, DT40 TDP1 no CPT 15µM*, TDP1 cell CPT inconclusive and ClpP mod -3%.
COc1ccc(C2NC(=O)N(C)C3=C2C(=O)N(c2ccc(C)cc2)C3)cc1 (configuration not stated) was read as TDP1 inh -1%, DT40 TDP1 no CPT 0%, TDP1 cell CPT 9% and ClpP mod -6%.
`COCCNc1nc2c(c(=O)n(C)c(=O)n2C)n1Cc1cccc(C(F)(F)F)c1` gave TDP1 inh 5%, DT40 TDP1 no CPT 3.7µM*, TDP1 cell CPT 3.3µM* and ClpP mod 0%.
`CC1CN(C(=O)Nc2ccc(C(=O)NCCc3ccc(Cl)cc3)cc2)c2ccccc2S1` (configuration not stated) gave TDP1 inh 0%, DT40 TDP1 no CPT inconclusive, TDP1 cell CPT -20% and ClpP mod -1%.
For COc1ccc(CCNCC(=O)Nc2ccc(C)c(S(=O)(=O)N(C)C)c2)cc1OC the results were TDP1 inh 79µM*, DT40 TDP1 no CPT -7%, TDP1 cell CPT inconclusive and ClpP mod -2%.
`COc1cccc(/C=N/NC(=O)c2cc3cc([N+](=O)[O-])ccc3s2)c1O` gave TDP1 inh 1%, DT40 TDP1 no CPT 0.46µM*, TDP1 cell CPT 0.92µM* and ClpP mod -1%.
`O=C(CNc1cccc(S(=O)(=O)N2CCCC2)c1)Nc1cccc(C(F)(F)F)c1` gave TDP1 inh 1%, DT40 TDP1 no CPT 12µM*, TDP1 cell CPT 10µM* and ClpP mod -1%.
For O=C(c1cc(-c2ccccc2)nc2ccccc12)N1CCCc2ccccc21 the results were TDP1 inh 5%, DT40 TDP1 no CPT 23µM*, TDP1 cell CPT inconclusive and ClpP mod 2%.
COc1ccc(/C=C/C(=O)NCCCN2CCCCCC2)cc1 was read as DT40 TDP1 no CPT 22%, TDP1 cell CPT 1% and ClpP mod -9%.
For COc1cccc(C(=O)OCC(=O)NC(C)CCc2ccccc2)c1O (configuration not stated) the results were DT40 TDP1 no CPT -10%, TDP1 cell CPT 5% and ClpP mod 1%.
O=C(NCc1ccccn1)[C@@H]1CCCN1C(=O)[C@@H]1CCCN1C(=O)c1ccc(Cl)cc1 was read as DT40 TDP1 no CPT -23%, TDP1 cell CPT 2% and ClpP mod 1%.
`O=C(c1ccco1)N1C(=O)c2cccc3cccc1c23` gave DT40 TDP1 no CPT 18µM*, TDP1 cell CPT 12µM* and ClpP mod 2%.
Screening CCN(CC)S(=O)(=O)c1cc(C)ccc1SC returned TDP1 inh -5%, DT40 TDP1 no CPT inconclusive, TDP1 cell CPT -12% and ClpP mod 1%.
COc1ccc(C(=O)NCCS(=O)(=O)N2CCN(Cc3ccccc3)CC2)cc1 was read as DT40 TDP1 no CPT 29µM* and TDP1 cell CPT -20%.
Screening COc1ccc(-c2nc3c(c(SCc4ccc(Br)cc4)n2)Cc2c(CO)cnc(C)c2O3)cc1 returned TDP1 inh 3%, DT40 TDP1 no CPT 4.1µM*, TDP1 cell CPT inconclusive and ClpP mod -5%.
`O=C1C=C(c2ccc(CO)cc2)C[C@@H](c2ccc(F)cc2)C1` gave DT40 TDP1 no CPT 23µM*, TDP1 cell CPT -29% and ClpP mod -1%.
`CCOC(=O)N1CCN(C(c2cc3ccccc3o2)c2nnnn2C(C)(C)C)CC1` (configuration not stated) gave DT40 TDP1 no CPT inconclusive, TDP1 cell CPT -5% and ClpP mod -2%.
O=C(OCc1ccccc1)N1CCC2CC1c1cc(N3CCNCC3)ccc12 (configuration not stated) was read as DT40 TDP1 no CPT 16µM*, TDP1 cell CPT inconclusive and ClpP mod -2%.
COc1cccc(OCC(O)CN2CCN(C)CC2)c1 (configuration not stated) was read as DT40 TDP1 no CPT -5%, TDP1 cell CPT 1% and ClpP mod -2%.
`COc1ccccc1/C=C/C1=CC2(C)CC1(C)C(c1ccccc1OC)CC2=O` (configuration not stated) gave TDP1 inh 1%[21 µM].
